The source of these data is PubChem BioAssay (Tox21).

The nature of assay [1]: qHTS assay to identify small molecule antagonists of the retinoid acid receptor (RAR) signaling pathway - cell viability counter screen (AID 1159551). For activity change, negative = cytotoxicity: % is set by controls: 0 for no effect and ±100 for the full control effect. Note: nearly all actives have a fitted effect of over 35% in size. Note: potency is the fitted concentration of half-maximal effect. The essentials: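 Viability of C3RL4 cells is quantified from ATP by luminescence after 6 h treatment at 37 C with compounds and 1 uM retinol.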
Assay [2] is described as follows: qHTS assay to identify small molecule antagonists of the estrogen related receptor (ERR) signaling pathway from Tox21 library - cell viability counter screen (AID 1224834). For viability change, negative = cytotoxic: % is set by controls: 0 for no effect and ±100 for the full control effect. Note: nearly all actives have a fitted effect of over 30% in size. Note: potency is the fitted concentration of half-maximal effect. Summed up:
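In this quantitative HTS format, ERR cells receive compounds in DMSO and are incubated for 17.5 h at 37 C. Live-cell protease activity is then detected with CellTiter-Fluor.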

The nature of assay [3]: qHTS assay to identify small molecule agonists of the constitutive androstane receptor (CAR) signaling pathway - cell viability counter screen (AID 1224836). For viability change, negative = cytotoxic: series mostly up to about 92 µM; % is set by controls: 0 for no effect and ±100 for the full control effect. Note: nearly all actives have a fitted effect of over 45% in size. Note: potency is the fitted concentration of half-maximal effect. The essentials:
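Using CellTiter-Fluor, viability of HepG2 cells harbouring hCAR and CYP2B6-2.2kb was measured following 23 h incubation with a 15-concentration compound series plus PK11195 (0.75 uM final).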
On the technique in general: Quantitative high-throughput screening tests each substance at several concentrations.

A short description of assay [4]: qHTS assay to identify small molecule antagonists of the constitutive androstane receptor (CAR) signaling pathway - cell viability counter screen (AID 1224837). For activity change, negative = cytotoxicity: series mostly up to about 92 µM; % is set by controls: 0 for no effect and ±100 for the full control effect. Note: nearly all actives have a fitted effect of over 45% in size. Note: potency is the fitted concentration of half-maximal effect. Summed up: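 In quantitative HTS format, compounds at 15 concentrations were applied to HepG2 cells double-transfected with hCAR and CYP2B6-2.2kb under 50 nM CITCO stimulation; live-cell protease activity was read after 23 hr via CellTiter-Fluor.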

A short description of assay [5]: qHTS RealTime-Glo MT Cell Viability Assay in HepG2 cells - 24 hour (AID 1224867). Note: nearly all actives have a fitted effect of over 50% in size. Note: potency is the fitted concentration of half-maximal effect. The essentials: (§1)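 Real-time, nonlytic viability: 600 HepG2 cells/well mixed with NanoLuc enzyme plus prosubstrate; 5 h settle, compound (DMSO) added by pintool; luminescence monitored over 40 h at 37 C.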
A short description of assay [6]: A CellTox Green Cytotoxicity Assay to monitor cytotoxicity in HepG2 cells - 40 hour (AID 1224879). Note: nearly all actives have a fitted effect of over 40% in size. Note: potency is the fitted concentration of half-maximal effect. Summed up: (§2)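 Fluorescent DNA-binding dye, 600 HepG2 cells/well, 5 h preincubation then compound in DMSO; same plates read at 0–40 h, 37 C.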
The nature of assay [7]: A CellTox Green Cytotoxicity Assay to monitor cytotoxicity in HepG2 cells - 32 hour (AID 1224883). Note: nearly all actives have a fitted effect of over 50% in size. Note: potency is the fitted concentration of half-maximal effect. The essentials:
as §2

Assay [8] is described as follows: A CellTox Green Cytotoxicity Assay to monitor cytotoxicity in HEK293 cells - 8 hour (AID 1224884). Note: nearly all actives have a fitted effect of over 35% in size. Note: potency is the fitted concentration of half-maximal effect. Summed up:
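Homogeneous no-lysis format: HEK293 cell suspension mixed with CellTox Green reagent, seeded, incubated 5 h at 37 C/5% CO2, then dosed by pintool with compound in DMSO.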

Assay [9] can be described thus: qHTS RealTime-Glo MT Cell Viability Assay in HepG2 cells - 16 hour (AID 1224885). Note: nearly all actives have a fitted effect of over 50% in size. Note: potency is the fitted concentration of half-maximal effect. Summed up:
as §1

Assay [10] is described as follows: qHTS assay to identify small molecule agonists of the sonic hedgehog signaling (Shh) pathway - cell viability counter screen (AID 1259366). Note: nearly all actives have a fitted effect of over 50% in size. Note: potency is the fitted concentration of half-maximal effect. Summed up:
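Same-well cytotoxicity read. Gli1-Luc reporter 3T3 cells; compounds 24hr, 37C/5% CO2; CellTiter-Fluor fluorescence.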

Assay [11] is described as follows: qHTS assay to identify small molecule antagonists of the sonic hedgehog signaling (Shh) pathway - cell viability counter screen (AID 1259367). Note: nearly all actives have a fitted effect of over 55% in size. Note: potency is the fitted concentration of half-maximal effect. The essentials: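 Tox21 library chemicals were tested on a Gli1-Luc NIH/3T3 clone (2,000 cells/well) stimulated by conditioned medium; viability was quantified as fluorescence from CellTiter-Fluor reagent added at 23 hr.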

For assay [12], the target named is Estrogen receptor (Homo sapiens) (UniProt P03372). Briefly: qHTS assay to identify small molecule agonists of the estrogen receptor alpha (ER-alpha) signaling pathway in the presence of an antagonist (AID 1259383; calls by dose curve; note: top concentration of the series differs between compounds; % is set by controls: 0 for no effect and ±100 for the full control effect; nearly all actives have a fitted effect of over 15% in size). The essentials: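 ER-alpha agonism measured under antagonist challenge: 10.0nM ICI-182,780 (final) plus compound, 15 concentrations, 22hr, VM7Luc4E2 ERE-luciferase cells. Read by luminescence.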

A short description of assay [13]: qHTS assay to identify small molecule agonists of the estrogen receptor alpha (ER-alpha) signaling pathway in the presence of an antagonist - cell viability counter screen (AID 1259386).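 Note: cells exposed to compounds for 22 h at 37 °C before the viability read; nearly all actives have a fitted effect of over 30% in size.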 Note: potency is the fitted concentration of half-maximal effect. Summed up: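 Steps: 5-day stripped-FBS culture; seed and incubate 24hr; add ICI-182,780 (10.0nM final); pin 15-point compound titration; incubate 22hr at 37C; add CellTiter-Fluor at 21hr; read fluorescence.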

Assay [14] can be described thus: qHTS assay to identify small molecule antagonists of the TGF-beta/Smad signaling pathway - cell viability counter screen (AID 1346824). Note: nearly all actives have a fitted effect of over 50% in size. Note: potency is the fitted concentration of half-maximal effect. Summed up:
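SBE-bla HEK 293T cells, incubated overnight, then compound plus 0.25 ng/mL TGF-beta1 (stock added) for 5 hr at 37 C. Viability was read in the same wells by CellTiter-Glo luminescence after 30 min at room temperature.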

Assay [15] can be described thus: qHTS assay to identify small molecule agonists of the TGF-beta/Smad signaling pathway - cell viability counter screen (AID 1346829). Note: top concentration of the series differs between compounds; % is set by controls: 0 for no effect and ±100 for the full control effect; nearly all actives have a fitted effect of over 45% in size. The essentials: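 Here the cytotoxicity of library compounds is measured in SBE-bla HEK 293T cells treated for 5 hr, using CellTiter-Glo added to wells already read for the beta-lactamase reporter.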
Assay [16] is described as follows: Caspase-3/7 induction in CHO-K1 cells by small molecules, qHTS cell viability counter screen (AID 1346979). Note: potency is the fitted concentration of half-maximal effect; nearly all actives have a fitted effect of over 35% in size. Summed up:
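CellTiter-Fluor viability check, qHTS format: wild-type CHO-K1, 16hr compound treatment, 1hr reagent incubation, fluorescence read.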

Assay [17] concerns the target Nuclear receptor subfamily 1 group I member 2 (Homo sapiens) (UniProt O75469). Briefly: Human pregnane X receptor (PXR) small molecule agonists, qHTS assay (AID 1346982). Note: nearly all actives have a fitted effect of over 35% in size. Note: potency is the fitted concentration of half-maximal effect. Summed up:
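After plating in 5% charcoal-stripped FBS and a 5 hr rest, PXR-Luc HepG2 cells received compounds in DMSO. Following 24 hr at 37 C, ONE-Glo was added and light output read.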

Assay [18] in a line: qHTS RealTime-Glo MT Cell Viability Assay in HEK293 cells - 32 hour (AID 1224868). Note: nearly all actives have a fitted effect of over 50% in size. Note: potency is the fitted concentration of half-maximal effect. Summed up:
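Cells + reagent dispensed (600 cells/well, HEK293) → 5 h at 37 C/5% CO2 → 23 nL compound in DMSO pinned → 40 h at 37 C → luminescence read at 0, 8, 16, 24, 32, 40 h.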

Assay [19] has as its target Luciferin 4-monooxygenase (Photinus pyralis) (UniProt P08659). As to the kind of experiment: qHTS assay to identify small molecule inhibitors of firefly luciferase (AID 1224835). Note: nearly all actives have a fitted effect of over 25% in size. Note: potency is the fitted concentration of half-maximal effect. Summed up: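 Biochemical qHTS: compounds run as interplate titrations against purified firefly enzyme, with D-luciferin and ATP each at its KM concentration. Light output recorded by CCD imaging.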

Assay [20] concerns the target Cytochrome P450 2C9 (Homo sapiens) (UniProt P11712). Briefly: Cytochrome P450 Family 2 Subfamily C Member 9 (CYP2C9) small molecule antagonists: luciferase reporter qHTS assay (AID 1671198). Note: nearly all actives have a fitted effect of over 50% in size. Note: potency is the fitted concentration of half-maximal effect. Summed up:
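P450-Glo proluciferin substrate with CYP2C9 enzyme; 10 min RT preincubation, then NADPH regeneration 1 h at 37C; luciferin detection reagent 20 min RT, luminescence in relative luminescence units.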
Background: In a reporter assay the amount or activity of a reporter protein is the signal.

Unmarked numbers belong to inactive results. Inconclusive results are not listed. Calls of active or inactive are those of the source. Unless noted, calls come from the whole dose curve; as a rule, active = well fitted curve in the direction sought with a large enough effect in the repeat runs; inconclusive = weak or mixed curves; inactive = no such curve, though single readings can be large; an effect the other way counts as inactive or inconclusive.

Estrogen receptor (Homo sapiens), sequence (P03372 whole entry, looked up): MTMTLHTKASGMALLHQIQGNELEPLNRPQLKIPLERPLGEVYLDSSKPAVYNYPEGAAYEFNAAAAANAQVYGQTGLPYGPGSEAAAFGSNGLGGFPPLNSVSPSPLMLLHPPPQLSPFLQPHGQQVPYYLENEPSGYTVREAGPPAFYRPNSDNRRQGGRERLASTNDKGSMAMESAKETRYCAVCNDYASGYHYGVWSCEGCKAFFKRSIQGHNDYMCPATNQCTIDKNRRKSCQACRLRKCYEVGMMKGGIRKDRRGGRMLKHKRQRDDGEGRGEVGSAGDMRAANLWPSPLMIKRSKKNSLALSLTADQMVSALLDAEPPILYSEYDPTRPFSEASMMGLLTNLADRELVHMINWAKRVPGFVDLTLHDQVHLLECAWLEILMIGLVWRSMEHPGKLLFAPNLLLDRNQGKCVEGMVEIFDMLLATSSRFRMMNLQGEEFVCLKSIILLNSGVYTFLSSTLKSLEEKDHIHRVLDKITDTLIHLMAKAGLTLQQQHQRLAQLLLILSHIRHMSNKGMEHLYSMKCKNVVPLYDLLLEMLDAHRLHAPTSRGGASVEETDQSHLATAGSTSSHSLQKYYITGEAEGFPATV
Nuclear receptor subfamily 1 group I member 2 (Homo sapiens), sequence (O75469 whole entry, looked up): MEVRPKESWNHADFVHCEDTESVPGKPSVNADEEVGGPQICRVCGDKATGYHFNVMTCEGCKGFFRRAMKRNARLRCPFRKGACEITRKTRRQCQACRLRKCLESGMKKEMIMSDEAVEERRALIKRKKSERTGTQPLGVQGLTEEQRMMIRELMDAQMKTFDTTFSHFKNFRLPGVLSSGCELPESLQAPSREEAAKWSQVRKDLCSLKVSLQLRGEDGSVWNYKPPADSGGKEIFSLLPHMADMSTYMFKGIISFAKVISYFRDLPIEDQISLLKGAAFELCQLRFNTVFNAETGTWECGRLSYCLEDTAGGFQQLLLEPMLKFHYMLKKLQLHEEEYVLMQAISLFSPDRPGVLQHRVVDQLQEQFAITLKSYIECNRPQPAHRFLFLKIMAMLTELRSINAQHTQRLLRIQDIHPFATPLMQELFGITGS
Luciferin 4-monooxygenase (Photinus pyralis), sequence (P08659 whole entry, looked up): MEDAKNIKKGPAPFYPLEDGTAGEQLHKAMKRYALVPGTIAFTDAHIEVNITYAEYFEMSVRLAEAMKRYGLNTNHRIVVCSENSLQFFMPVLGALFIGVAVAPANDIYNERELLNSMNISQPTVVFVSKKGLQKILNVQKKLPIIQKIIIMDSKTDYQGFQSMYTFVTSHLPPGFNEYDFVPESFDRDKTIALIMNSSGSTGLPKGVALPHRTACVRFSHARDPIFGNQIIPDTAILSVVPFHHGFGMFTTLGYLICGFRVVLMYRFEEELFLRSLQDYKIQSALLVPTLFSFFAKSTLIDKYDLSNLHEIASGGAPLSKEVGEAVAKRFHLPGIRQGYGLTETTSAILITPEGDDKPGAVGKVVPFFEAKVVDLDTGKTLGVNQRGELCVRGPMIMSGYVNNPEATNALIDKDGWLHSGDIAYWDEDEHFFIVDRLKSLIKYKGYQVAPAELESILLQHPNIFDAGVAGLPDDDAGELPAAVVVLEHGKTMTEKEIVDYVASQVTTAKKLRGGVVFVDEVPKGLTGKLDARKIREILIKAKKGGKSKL
Cytochrome P450 2C9 (Homo sapiens), sequence (P11712 whole entry, looked up): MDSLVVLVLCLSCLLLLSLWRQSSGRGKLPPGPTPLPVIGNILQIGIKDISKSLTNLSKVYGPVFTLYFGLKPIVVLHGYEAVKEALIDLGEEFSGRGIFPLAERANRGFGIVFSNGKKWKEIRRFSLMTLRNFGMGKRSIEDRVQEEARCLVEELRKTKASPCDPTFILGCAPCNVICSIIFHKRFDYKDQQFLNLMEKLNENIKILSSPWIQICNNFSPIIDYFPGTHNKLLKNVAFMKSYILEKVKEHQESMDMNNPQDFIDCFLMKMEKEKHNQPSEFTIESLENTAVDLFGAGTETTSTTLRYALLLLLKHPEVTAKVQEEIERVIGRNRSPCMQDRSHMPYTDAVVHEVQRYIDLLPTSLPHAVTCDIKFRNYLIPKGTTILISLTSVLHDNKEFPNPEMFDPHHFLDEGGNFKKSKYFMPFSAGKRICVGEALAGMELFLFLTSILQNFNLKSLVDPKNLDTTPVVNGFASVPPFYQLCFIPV

Take `CNC(=O)Oc1cc(C)c(SC)c(C)c1`: the Potency entry in assay [1], in [2], in assay [3], in assay [4], in assay [5] and in assay [6] was “inactive” in each case. The Potency result in assay [7], in assay [8], in [9], in [10], in [11] and in assay [13] was “inactive” each time. For the same compound, in [14], the Potency entry was “inactive”. The result in assay [12] and in assay [15] was inactive. Besides, the figures for the Potency in assay [16] and in assay [17] were 54.5 µM (active) and 61.1 µM (active), respectively.

`Cc1ccc2nc3sc(=O)sc3nc2c1`: the activity change, negative = cytotoxicity in assay [1] is 1.22% [at 19 µM]; in assay [4] it was 11.8% [at 19 µM]; in assay [5], -4.88% [at 15.8 µM]; in assay [13], -6.53% [at 19 µM]; in assay [15] it was 17% [at 15.8 µM]. The viability change, negative = cytotoxic in [2] was -9.38% [at 19 µM]; in assay [3], 1.63% [at 19 µM]; in assay [10], -7.48% [at 19 µM]; in [14], 2.33% [at 15.8 µM]. Also, the activity change, negative = cytotoxic in [18] is 8.73% [at 15.8 µM]; in [9], 0.198% [at 15.8 µM]. In addition, the figures for the cytotoxicity increase in [6], in [7] and in assay [8] were -2.41% [at 15.8 µM], -5.02% [at 15.8 µM] and 4.71% [at 15.8 µM], respectively. Moreover, the activation in assay [12] is -0.0346% [at 19 µM]; in assay [17], 20.6% [at 19 µM]. Moreover, the Potency in [16] was 5.8 µM (active).

On to `CO/C=C(/C(=O)OC)c1ccccc1Oc1cc(Oc2ccccc2C#N)ncn1`, for which the Potency in assay [1] is 32.7 µM (active); in assay [2], 20.6 µM (active); in [18] it was 23.3 µM (active); in assay [11], 58.1 µM (active); in assay [13], 21.7 µM (active); in [14], 34.7 µM (active). In addition, the Potency is 1.05 µM (active) in assay [16], 0.686 µM (active) in assay [17] and 7.45 µM (active) in assay [20]. Besides, the Potency result in assay [19], in assay [6], in assay [7] and in [8] was “inactive” each time. In addition, the outcome in assay [12] was inactive.

Regarding `N#Cc1cc([N+](=O)[O-])ccc1N`, the Potency entry in assay [1], in assay [19], in assay [5], in assay [18], in [6] and in assay [7] was “inactive” throughout. In addition, the Potency entry in assay [8], in assay [9], in assay [17] and in assay [20] was “inactive” throughout. For the same compound, the outcome in [12] and in [15] was inactive. Moreover, the Potency in assay [16] is 61.1 µM (active).

In the case of `O=S(=O)(C(Cl)(Cl)Cl)C(Cl)(Cl)Cl`, the Potency in assay [1] was 61.1 µM (active); in [2], 48.6 µM (active); in [19] it was 20 µM (active); in [3], 54.5 µM (active); in assay [4], 30.6 µM (active); in assay [5], 38.9 µM (active). In addition, the Potency in assay [18] is 9.77 µM (active); in assay [6] it was 19.5 µM (active); in assay [7] it was 24.5 µM (active); in [8], 24.5 µM (active); in assay [9] it was 38.9 µM (active); in assay [10] it was 9.69 µM (active). Besides, the Potency in assay [11] is 54.5 µM (active); in assay [16], 8.63 µM (active); in assay [20], 11.2 µM (active). In [12], the outcome was inactive. Besides, the Potency entry in assay [13] and in assay [17] was “inactive” in each case.

`Cc1cc(C)c(C(=O)P(=O)(c2ccccc2)c2ccccc2)c(C)c1`: the Potency result in [1], in assay [19], in [8] and in assay [14] was “inactive” in each case. The Potency in assay [18] is 49 µM (active); in assay [10], 61.1 µM (active); in assay [11] it was 54.5 µM (active); in assay [17], 9.69 µM (active); in [20], 15.9 µM (active). In addition, the outcome in assay [12] was inactive.

Consider `O=C1C(I)=CC(=C(c2cc(I)c(O)c(I)c2)c2ccccc2C(=O)O)C=C1I`, for which the Potency entry in assay [1], in [3], in [4], in assay [5], in [18] and in assay [6] was “inactive” each time. In addition, the Potency entry in [7], in assay [8], in assay [9], in assay [10], in assay [11] and in assay [13] was “inactive” in each case. Also, the Potency entry in [14] is “inactive”. Further, the outcome in assay [12] and in assay [15] was inactive. Moreover, the Potency is 11.9 µM (active) in [17] and 3.89 µM (active) in assay [20].
